Results: PubChem BioAssay (NCATS)
Values joined by “and” are separate entries in the source; they are usually repeats but may differ in a detail not shown here. Equal entries are not always repeated. Records with an inconclusive call do not appear. Some structures have more than one record in an assay (separate samples or runs), and their calls can disagree. Active and inactive are the calls of the source. Unless noted, calls follow the shape of the dose curve; as a rule, active = well fitted curve in the direction sought with a large enough effect; inconclusive = small, poorly fitted or top-dose-only effect, or another doubt; inactive = no such curve, though single readings can be large; an effect the other way counts as inactive or inconclusive.

Experiments:
[1] = molecular target: Cytochrome P450 1A2 (Homo sapiens) (UniProt P05177); assay: p450-cyp1a2 (AID 410; calls by dose curve; also: potency is read from the fitted curve at half-maximal effect;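 as to activity change, negative = inhibition: -100% = full effect of reference inhibitor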)
Cytochrome P450 1A2 (Homo sapiens), sequence (P05177 whole entry, looked up): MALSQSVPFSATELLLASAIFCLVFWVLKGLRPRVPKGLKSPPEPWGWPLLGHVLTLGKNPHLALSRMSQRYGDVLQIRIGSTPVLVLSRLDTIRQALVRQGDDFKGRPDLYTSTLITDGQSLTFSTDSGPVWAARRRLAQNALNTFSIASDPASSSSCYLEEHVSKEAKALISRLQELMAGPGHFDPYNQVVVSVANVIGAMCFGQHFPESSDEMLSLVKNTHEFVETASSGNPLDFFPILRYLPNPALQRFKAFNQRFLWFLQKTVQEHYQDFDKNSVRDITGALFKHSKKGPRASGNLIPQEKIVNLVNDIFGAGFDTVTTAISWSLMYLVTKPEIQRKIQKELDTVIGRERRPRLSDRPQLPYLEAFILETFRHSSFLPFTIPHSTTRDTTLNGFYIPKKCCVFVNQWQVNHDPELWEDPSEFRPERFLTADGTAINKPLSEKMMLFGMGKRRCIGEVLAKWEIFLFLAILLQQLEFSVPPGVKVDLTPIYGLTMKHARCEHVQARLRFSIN
Outline: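 O-Demethylation of luciferin 6' methyl ether by human CYP1A2 is monitored as luciferase luminescence. Substrate sits at Km (100uM); enzyme is 20nM. Values are scaled to 57 uM furafylline as maximal inhibition.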

[2] = molecular target: Glucocorticoid receptor (Homo sapiens) (UniProt P04150); assay: GR-GFP Redistribution (AID 450;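 active = compounds whose dose series gives a full or clear partial fitted curve of increased nuclear translocation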; also: potency is read from the fitted curve at half-maximal effect); conditions: U2OS GR-GFP nuclear translocation, laser cytometry, 2 h
Glucocorticoid receptor (Homo sapiens), sequence (P04150 whole entry, looked up, the tested form may be a part): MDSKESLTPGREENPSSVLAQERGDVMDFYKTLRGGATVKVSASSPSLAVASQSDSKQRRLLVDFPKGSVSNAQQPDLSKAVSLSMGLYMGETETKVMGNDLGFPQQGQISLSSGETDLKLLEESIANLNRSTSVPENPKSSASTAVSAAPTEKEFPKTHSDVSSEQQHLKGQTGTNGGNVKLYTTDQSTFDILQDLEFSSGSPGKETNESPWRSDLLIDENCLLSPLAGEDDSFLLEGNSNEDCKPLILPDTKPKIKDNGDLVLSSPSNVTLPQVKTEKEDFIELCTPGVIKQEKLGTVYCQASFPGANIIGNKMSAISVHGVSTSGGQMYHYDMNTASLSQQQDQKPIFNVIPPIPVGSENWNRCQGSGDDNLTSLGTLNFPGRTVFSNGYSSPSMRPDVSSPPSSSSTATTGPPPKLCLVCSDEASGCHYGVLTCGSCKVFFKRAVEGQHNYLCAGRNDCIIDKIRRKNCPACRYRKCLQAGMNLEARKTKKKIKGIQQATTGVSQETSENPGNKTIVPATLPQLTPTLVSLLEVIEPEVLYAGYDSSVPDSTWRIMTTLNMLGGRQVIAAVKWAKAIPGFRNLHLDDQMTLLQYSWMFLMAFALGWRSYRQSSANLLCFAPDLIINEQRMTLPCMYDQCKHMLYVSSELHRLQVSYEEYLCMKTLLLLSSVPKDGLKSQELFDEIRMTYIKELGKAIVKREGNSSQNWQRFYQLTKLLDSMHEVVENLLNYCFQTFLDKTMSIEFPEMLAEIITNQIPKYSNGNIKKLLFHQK

[3] = molecular target: Glucocorticoid receptor (Homo sapiens) (UniProt P04150); assay: GR-EFC Redistribution (AID 451; calls by dose curve; also: potency is read from the fitted curve at half-maximal effect); conditions: CHO-K1 GR-EFC translocation, beta-gal luminescence, 2 h
Outline: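 CHO-K1 cells expressing nuclear EA and GR-ED fragments of b-gal; compounds titrated up to 46 uM final, 2 h at 37 C. GR nuclear translocation read as complemented b-gal luminescence after 1 h RT detection.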

[4] = molecular target: Mitogen-activated protein kinase 10 (Mus musculus) (UniProt Q61831); assay: JNK3 AlphaScreen Assay (AID 530; active = well fitted curve in either direction with a large enough effect, not every such curve was filed as active;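 also: kinase came from lysate of stimulated human HepG2 cells; signal reports phosphorylation of biotinylated GST-cJun 1-79 at Ser73 with 10 µM ATP; % is scaled to controls: 0 for no effect and ±100 for the full control effect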)
Outline: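 Activity was read by AlphaScreen after JNK3-containing HepG2 lysate (cytokine pre-activated) phosphorylated biotinylated GST-cJun with 10 uM ATP at room temperature. Phospho-Ser73 cJun antibody with Protein-A acceptor beads provided detection.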

[5] = molecular target: 3',5'-cyclic-AMP phosphodiesterase 4B (Homo sapiens) (UniProt Q07343); assay: qHTS Assay for Inhibitors of PDE-IV (AID 607; active = well fitted activation curve with a large enough effect in the main read-out, with a control signal flat, not every such curve was filed as active; also: % of control where 0% means no effect)
3',5'-cyclic-AMP phosphodiesterase 4B (Homo sapiens), sequence (Q07343 whole entry, looked up): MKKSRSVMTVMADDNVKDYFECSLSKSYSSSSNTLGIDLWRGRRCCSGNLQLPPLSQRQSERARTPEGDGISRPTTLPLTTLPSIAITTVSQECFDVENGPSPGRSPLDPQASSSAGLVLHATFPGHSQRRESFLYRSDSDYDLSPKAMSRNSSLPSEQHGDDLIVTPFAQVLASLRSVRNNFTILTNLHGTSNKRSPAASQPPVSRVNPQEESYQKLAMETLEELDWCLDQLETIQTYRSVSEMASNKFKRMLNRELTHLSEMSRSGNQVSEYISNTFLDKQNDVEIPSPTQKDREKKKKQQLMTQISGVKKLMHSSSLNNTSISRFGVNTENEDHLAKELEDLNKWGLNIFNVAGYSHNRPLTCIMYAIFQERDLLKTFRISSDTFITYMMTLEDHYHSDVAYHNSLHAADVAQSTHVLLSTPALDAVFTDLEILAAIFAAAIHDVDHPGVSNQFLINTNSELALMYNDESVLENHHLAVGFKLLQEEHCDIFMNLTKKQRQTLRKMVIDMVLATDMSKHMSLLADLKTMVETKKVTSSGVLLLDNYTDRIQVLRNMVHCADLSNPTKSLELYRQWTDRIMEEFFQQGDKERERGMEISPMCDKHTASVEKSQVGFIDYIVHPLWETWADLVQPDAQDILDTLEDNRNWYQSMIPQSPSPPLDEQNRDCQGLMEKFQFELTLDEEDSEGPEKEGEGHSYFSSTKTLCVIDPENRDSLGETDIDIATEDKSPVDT
Outline: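 HEK293 ACTOne cells with CNG channel (1000/well), endogenous PDE4; membrane potential dye, compounds up to 22.9 uM final. Fluorescence Ex 535/Em 590; RO 20-1724 (100 uM final) as reference.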

[6] = qHTS Assay for Lipid Storage Modulators (AID 1519; calls by dose curve); conditions: Drosophila S3 cells, BODIPY lipid droplet/cell ratio, laser cytometry, cells loaded with oleic acid; for activity change, negative = inhibition: at 57.5 µM (top of the series)
Outline: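 Cells seeded at 5,000 per well were treated with compounds over a concentration series and loaded with oleic acid (400 uM, as added). Lipid droplet fluorescence (488 nm excitation, 500-530 nm channel) was read by laser-scanning cytometry and normalized to 20 uM Triacsin C.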

[7] = molecular target: DNA dC->dU-editing enzyme APOBEC-3G (Homo sapiens) (UniProt Q9HC16); assay: qHTS for inhibitors of Vif-A3G interactions: Validation (AID 588379); also: 0% is about no effect
DNA dC->dU-editing enzyme APOBEC-3G (Homo sapiens), sequence (Q9HC16 whole entry, looked up): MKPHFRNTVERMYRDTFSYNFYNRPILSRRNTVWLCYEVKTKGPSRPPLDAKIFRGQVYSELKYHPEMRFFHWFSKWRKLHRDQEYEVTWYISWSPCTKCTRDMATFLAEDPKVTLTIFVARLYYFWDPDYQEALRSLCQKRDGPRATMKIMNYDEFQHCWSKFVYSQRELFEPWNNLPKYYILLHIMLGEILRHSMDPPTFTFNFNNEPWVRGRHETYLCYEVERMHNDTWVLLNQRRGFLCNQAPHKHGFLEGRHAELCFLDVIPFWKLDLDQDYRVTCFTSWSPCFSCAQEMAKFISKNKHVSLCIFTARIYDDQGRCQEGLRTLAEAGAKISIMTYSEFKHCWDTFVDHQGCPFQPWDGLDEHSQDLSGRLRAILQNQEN
Outline: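 Yellow fluorescence (Ex 488, Em 500-530) of Vif-coexpressing HeLa A3G-eYFP cells, scanned by Acumen cytometer, reports blocked A3G degradation. Cells plated at 700/well overnight at 37 deg C before compound addition, then a further overnight compound incubation at 37 deg C.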

[8] = system: Zika virus NS2B-NS3 protease; assay: Primary screen GU AMC qHTS for Zika virus inhibitors (AID 1347154);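 also: 0% = no-inhibitor control and -100% = no-enzyme control; nearly all actives have a fitted effect of over 70% in size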
Outline: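 Unlinked Zika NS2B hydrophilic domain–NS3 protease complex at 25 nM in 10 mM Tris-HCl pH 8.0, 0.01% Tween 20, with an AMC peptide substrate. Fluorescence change (340/450 nm) over 15 min at room temperature, normalized to controls, fitted to 4-parameter Hill.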

[9] = Primary qHTS for small molecule stabilizers of the endoplasmic reticulum resident proteome: Secreted ER Calcium Modulated Protein (SERCaMP) assay (AID 1508630); also: potency is read from the fitted curve at half-maximal effect
Outline: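 The SH-SY5Y reporter protocol was run at 3 concentrations up to 38.3 uM (primary) or 11 concentrations (follow-up): 16 h compound, 100 nM thapsigargin for 4 h, then extracellular luciferase luminescence.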

[10] = molecular target: Guanine nucleotide-binding protein G(i) subunit alpha-1 (Homo sapiens) (UniProt P63096); assay: qHTS Assay for Inhibitors of RGS12 GoLoco Motif Activity (Green Fluorophore) (AID 879);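 also: 0% = labeled peptide with Gαi1 and full inhibition = labeled peptide alone without protein; negative values mean loss of peptide binding seen as reduced polarization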
Guanine nucleotide-binding protein G(i) subunit alpha-1 (Homo sapiens), sequence (P63096 whole entry, looked up): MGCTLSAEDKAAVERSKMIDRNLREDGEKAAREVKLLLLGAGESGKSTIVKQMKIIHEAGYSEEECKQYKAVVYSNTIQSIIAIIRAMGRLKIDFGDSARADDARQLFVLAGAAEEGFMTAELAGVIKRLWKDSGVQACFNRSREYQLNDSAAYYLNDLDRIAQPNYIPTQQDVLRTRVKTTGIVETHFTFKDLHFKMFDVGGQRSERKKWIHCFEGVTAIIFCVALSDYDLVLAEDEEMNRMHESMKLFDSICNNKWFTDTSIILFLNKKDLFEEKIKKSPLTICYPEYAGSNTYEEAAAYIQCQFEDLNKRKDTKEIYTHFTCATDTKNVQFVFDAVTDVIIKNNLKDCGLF
Outline: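 A drop in FITC polarization marked displacement of the FITC-tagged RGS12 GoLoco peptide (10 nM) from Gαi1 (50 nM). Compounds were incubated 10 min at room temperature in Tris pH 7.5 buffer containing 150 mM NaCl, 0.1 mM GDP and 0.05% NP40; unlabeled peptide titration served as control.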

[11] = qHTS Assay for Identification of Small Molecule Agonists for Thrombopoietin (TPO) Signaling Pathway (AID 917); also: % is scaled to controls: 0 for no effect and ±100 for the full control effect
Outline: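 Luciferase reporter (Glycoprotein IIb promoter) in IL-3-deprived Ba/F3 cells carrying human TPO receptor; compounds co-added with 26 pM TPO, incubated 24 h, 37 C. Steadylite luminescence measured after 10 min.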

[12] = molecular target: Muscarinic acetylcholine receptor M1 (Rattus norvegicus) (UniProt P08482); assay: qHTS Assay for Antagonists of Acetylcholine Muscarinic M1 Receptor: Measurement of IP-One Response (AID 944); also: nearly all actives have a fitted effect of over 75% in size
Muscarinic acetylcholine receptor M1 (Rattus norvegicus), sequence (P08482 whole entry, looked up): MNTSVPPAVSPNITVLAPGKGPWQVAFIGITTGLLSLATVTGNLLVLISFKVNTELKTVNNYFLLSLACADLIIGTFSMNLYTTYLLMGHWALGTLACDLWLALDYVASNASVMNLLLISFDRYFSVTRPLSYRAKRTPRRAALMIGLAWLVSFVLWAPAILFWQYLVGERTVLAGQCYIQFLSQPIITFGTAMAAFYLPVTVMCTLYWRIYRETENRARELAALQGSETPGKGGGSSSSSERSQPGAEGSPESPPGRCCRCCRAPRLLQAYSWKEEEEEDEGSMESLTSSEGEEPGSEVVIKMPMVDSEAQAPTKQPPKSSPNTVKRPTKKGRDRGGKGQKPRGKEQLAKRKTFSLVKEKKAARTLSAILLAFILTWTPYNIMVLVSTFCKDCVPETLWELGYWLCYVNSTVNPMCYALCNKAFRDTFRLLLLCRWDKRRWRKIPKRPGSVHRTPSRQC
Outline: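 Antagonist mode with rat M1 receptor transfected into CHO cells. Compound is added first for 10 min, carbachol at its EC80 follows for 30 min, and lysis reagents then allow TR-FRET detection of accumulated IP1.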

[13] = molecular target: Pyruvate kinase (Leishmania mexicana) (UniProt Q27686); assay: qHTS Validation Assay for Inhibitors of Leishmania Mexicana Pyruvate Kinase (AID 945);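 also: 0% = DMSO only neutral control wells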
Pyruvate kinase (Leishmania mexicana), sequence (Q27686 2-499 E452W): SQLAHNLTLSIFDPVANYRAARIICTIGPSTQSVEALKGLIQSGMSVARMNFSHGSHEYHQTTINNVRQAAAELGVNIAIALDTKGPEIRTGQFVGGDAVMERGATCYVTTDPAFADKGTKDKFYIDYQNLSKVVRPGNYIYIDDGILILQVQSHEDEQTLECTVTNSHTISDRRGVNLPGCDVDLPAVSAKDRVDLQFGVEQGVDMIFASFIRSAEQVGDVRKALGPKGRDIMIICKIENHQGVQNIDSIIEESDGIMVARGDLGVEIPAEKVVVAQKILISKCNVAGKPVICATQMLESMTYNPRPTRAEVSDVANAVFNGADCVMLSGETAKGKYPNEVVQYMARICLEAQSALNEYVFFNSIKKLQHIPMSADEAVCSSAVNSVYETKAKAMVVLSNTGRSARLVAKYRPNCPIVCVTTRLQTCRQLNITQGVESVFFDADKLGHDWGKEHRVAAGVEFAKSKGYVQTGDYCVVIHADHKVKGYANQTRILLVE
Outline: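 Mutant LmPYK (E451W), 0.2 nM, plus 0.5 mM PEP and 0.1 mM ADP in 50 mM imidazole pH 7.2 containing 0.01% Tween 20 and 0.05% BSA. Incubated 1 h at room temperature; luminescence via PKLight, normalized to DMSO.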

[14] = molecular target: Pyruvate kinase PKM (Homo sapiens) (UniProt P14618); assay: qHTS Assay for Activators of Human Muscle Pyruvate Kinase (AID 954; active = well fitted curve in the direction sought with a large enough effect, not every such curve was filed as active;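 also: 0% = uninhibited enzyme and -100% = no enzyme or full thiadiazolimine inhibition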)
Outline: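 Compound pinned into substrate mix (0.5 mM PEP, 0.1 mM ADP), then 0.1 nM PKM2 added; 1 h, RT. Stop/detection luciferase reagent added, luminescence read. Normalized to no-inhibition and no-enzyme or reference-inhibitor controls.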

[15] = molecular target: Alpha-galactosidase A (Homo sapiens) (UniProt P06280); assay: Counterscreen for Glucocerebrosidase Inhibitors: qHTS Assay for Human alpha-Galactosidase at pH 4.5 (AID 992); also: 0% is about no effect
Alpha-galactosidase A (Homo sapiens), sequence (P06280 whole entry, looked up): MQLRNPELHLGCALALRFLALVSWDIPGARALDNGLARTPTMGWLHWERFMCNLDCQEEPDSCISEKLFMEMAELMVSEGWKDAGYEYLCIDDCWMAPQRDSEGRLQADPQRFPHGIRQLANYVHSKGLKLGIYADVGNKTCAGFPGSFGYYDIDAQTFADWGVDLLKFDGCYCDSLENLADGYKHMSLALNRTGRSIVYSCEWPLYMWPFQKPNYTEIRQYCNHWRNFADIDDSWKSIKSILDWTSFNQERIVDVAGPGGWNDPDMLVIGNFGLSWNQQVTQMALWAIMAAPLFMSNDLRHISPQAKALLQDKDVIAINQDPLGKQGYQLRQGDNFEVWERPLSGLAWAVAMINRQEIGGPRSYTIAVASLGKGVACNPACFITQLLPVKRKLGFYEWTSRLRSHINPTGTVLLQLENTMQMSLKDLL
Outline: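 Steps: enzyme (2 nM final), then compound across 0.7 nM to 77 uM, then 80 uM fluorogenic galactopyranoside substrate; incubate 20 min at room temperature; quench at pH 10; measure fluorescence at 365/440 nm.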

[16] = molecular target: alpha-glucosidase (Oryza sativa, rice) (UniProt Q653V4); assay: Counterscreen for Glucocerebrosidase Inhibitors: qHTS Assay for Rice alpha-Glucosidase at pH 5.0 (AID 997);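 also: 0% = full activity with enzyme and -100% = basal without enzyme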
Outline: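 Endpoint fluorogenic assay at pH 5.0: compounds (0.7 nM to 77 uM) titrated against 4 nM rice enzyme and 400 uM 4-MU-alpha-glucoside for 20 min at room temperature; NaOH/glycine stop, read ex 365/em 440 nm, Hill-fitted AC50.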

[17] = molecular target: Ubiquitin carboxyl-terminal hydrolase 1 (Homo sapiens) (UniProt O94782); assay: Inhibitors of USP1/UAF1: Pilot qHTS (AID 504865);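 also: rhodamine fluorescence freed from ubiquitin-rhodamine substrate followed over time; top concentration of the series differs between compounds; % is scaled to controls: 0 for no effect and ±100 for the full control effect; nearly all actives have a fitted effect of over 35% in size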
Ubiquitin carboxyl-terminal hydrolase 1 (Homo sapiens), sequence (O94782 whole entry, looked up): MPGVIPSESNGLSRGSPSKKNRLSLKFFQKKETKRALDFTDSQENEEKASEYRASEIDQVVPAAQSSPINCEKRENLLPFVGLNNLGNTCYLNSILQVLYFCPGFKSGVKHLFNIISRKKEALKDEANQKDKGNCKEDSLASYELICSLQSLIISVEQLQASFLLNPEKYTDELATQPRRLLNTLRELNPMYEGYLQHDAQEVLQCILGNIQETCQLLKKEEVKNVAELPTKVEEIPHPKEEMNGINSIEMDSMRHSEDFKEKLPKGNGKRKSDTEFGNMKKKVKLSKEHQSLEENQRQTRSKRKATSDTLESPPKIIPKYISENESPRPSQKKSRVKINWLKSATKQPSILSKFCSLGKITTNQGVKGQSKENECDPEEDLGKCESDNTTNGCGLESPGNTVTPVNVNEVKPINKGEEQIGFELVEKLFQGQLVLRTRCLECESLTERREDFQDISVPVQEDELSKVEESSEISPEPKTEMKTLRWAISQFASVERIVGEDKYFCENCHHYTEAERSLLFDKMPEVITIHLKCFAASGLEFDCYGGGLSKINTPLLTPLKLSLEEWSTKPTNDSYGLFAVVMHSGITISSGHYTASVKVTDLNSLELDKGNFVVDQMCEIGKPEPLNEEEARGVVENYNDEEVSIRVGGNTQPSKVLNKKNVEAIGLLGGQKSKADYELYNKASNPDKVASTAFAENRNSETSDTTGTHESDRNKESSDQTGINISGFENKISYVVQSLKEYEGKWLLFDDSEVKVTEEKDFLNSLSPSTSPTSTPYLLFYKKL
Outline: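 Deubiquitinase activity followed as kinetic rhodamine fluorescence release from 150 nM Ub-Rho. 1 nM USP1/UAF1 with compound, after 15 min room-temperature preincubation, in HEPES pH 7.8 buffer containing TCEP, EDTA, BSA and Tween-20.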

[18] = AP1 Signaling Pathway (AID 357; active = well fitted curve in either direction with a large enough effect, not every such curve was filed as active;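 also: ME-180 reporter cells stimulated with EGF at its EC50 level; % is scaled to controls: 0 for no effect and ±100 for the full control effect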); conditions: ME-180 AP-1-bla reporter, EGF-induced, beta-lactamase ratio, 5 h; at 38 µM (top of the series)
Outline: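 Beta-lactamase reporter under AP-1 response element, ME-180 background. Stimulus: EC50 EGF. Compound exposure 5 h, 37 °C. Detection: CCF4, 2.5 h RT, 460/530 nm. Values: AC50 from titration.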

[19] = NFAT Signaling Pathway (AID 444; active = well fitted curve in either direction with a large enough effect, not every such curve was filed as active;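 also: carbachol stimulus at about its EC50 of 1 µM final; % is scaled to controls: 0 for no effect and ±100 for the full control effect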); conditions: Jurkat NFAT-bla M1, carbachol, beta-lactamase ratio, 5 h; at 38 µM (top of the series)
Outline: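 Jurkat cells with NFAT-driven β-lactamase reporter and co-expressed M1 receptor, stimulated with carbachol (final 1 uM, ~EC50), compound titration, 5 h at 37 °C. CCF4 loaded 1 h at RT; 460/530 nm ratio gave %activity and AC50.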

[20] = Stat Signaling Pathway (AID 446; active = well fitted curve in either direction with a large enough effect, not every such curve was filed as active); conditions: ME-180 (cervical carcinoma) SIE beta-lactamase reporter, IL-6 stimulated, 5 h; at 38 µM (top of the series)
Outline: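 Normalization used AC90 stimulation (300 pM IL-6) and AC90 inhibition (125 nM pan-JAK inhibitor at 40 pM IL-6). The underlying signal is SIE-driven beta-lactamase in ME-180 cells after 5 h IL-6 exposure with compound.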

[21] = molecular target: Cytochrome P450 2C9 (Homo sapiens) (UniProt P11712); assay: qHTS Assay for Inhibitors and Substrates of Cytochrome P450 2C9 (AID 883); also: % is scaled to controls: 0 for no effect and ±100 for the full control effect; nearly all actives have a fitted effect of over 60% in size
Outline: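 Signal: luciferase luminescence reporting luciferin produced by CYP2C9. Conditions: 10nM enzyme, Luciferin-H 100uM at KM, 25mM KPO4, 37C, 60 min NADPH-driven reaction. Reference: 57uM sulphaphenazole as 100% inhibition.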

[22] = molecular target: Cytochrome P450 3A4 (Homo sapiens) (UniProt P08684); assay: qHTS Assay for Activators of Cytochrome P450 3A4 (AID 885); also: nearly all actives have a fitted effect of over 65% in size
Outline: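 Human CYP3A4 dealkylates Luciferin-PPXE to luciferin, which luciferase detection converts to light. Substrate was at its KM (25uM), buffer 200mM KPO4, reaction 60 min at RT.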

[23] = molecular target: Cytochrome P450 2C19 (Homo sapiens) (UniProt P33261); assay: qHTS Assay for Inhibitors and Substrates of Cytochrome P450 2C19 (AID 899); also: % is scaled to controls: 0 for no effect and ±100 for the full control effect; nearly all actives have a fitted effect of over 60% in size
Outline: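 Signal comes from luciferase acting on luciferin released by CYP2C19-mediated hydroxylation of Luciferin-H EGE, 10uM (KM). Assay mix: 5nM enzyme, 50mM KPO4; 60 min at 37C with NADPH regeneration. Data normalized against 57uM ketoconazole.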

[24] = molecular target: Cytochrome P450 3A4 (Homo sapiens) (UniProt P08684); assay: qHTS Assay for Inhibitors and Substrates of Cytochrome P450 3A4 (AID 884); also: % is scaled to controls: 0 for no effect and ±100 for the full control effect; nearly all actives have a fitted effect of over 50% in size
Outline: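 Luminescent readout of luciferin produced by CYP3A4 (20 nM) dealkylation of Luciferin-PPXE, 25 uM (its KM). NADPH-driven reaction ran 60 min at RT after 10 min compound preincubation; data scaled to 57 uM ketoconazole as 100% inhibition.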

[25] = molecular target: Muscarinic acetylcholine receptor M1 (Rattus norvegicus) (UniProt P08482); assay: qHTS Assay for Antagonists of Acetylcholine Muscarinic M1 Receptor: Kinetic Measurement of Intracellular Calcium Response (AID 943);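 also: Fluo-4 calcium signal as peak divided by basal fluorescence over 4 min; nearly all actives have a fitted effect of over 75% in size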
Outline: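 Antagonism is measured as inhibition of the carbachol-evoked calcium rise in CHO cells transfected with rat M1. Cells are dye-loaded, exposed to compound for 10 min, then stimulated with 100 nM carbachol (EC80).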

[26] = measured here: cell count channel max response
[27] = measured here: lipid channel max response

CC(=O)N1CCN(C)CC1
inactive: Potency [2] > 46 µM | Potency [3] > 46 µM | Potency [4] | Potency [5] | activity change, negative = inhibition [6] -3.74% | Potency [7] | Potency [8] | Potency [9]
-5.67%: max response [6, 27]
-2.52%: max response [6, 26]
active: Potency [1] 31.6 µM

N[C@H](C(=O)O)[C@@H]1C[C@@H]1C(=O)O
inactive: Potency [1] | Potency [2] > 46 µM | Potency [3] > 46 µM | Potency [4] | Potency [5] | outcome [10] | Potency [11] | Potency [12] | Potency [13] | outcome [14] | outcome [15] | outcome [16] | activity change, negative = inhibition [6] 0.571% and -0.444% | Potency [17] | Potency [7] | Potency [8] | Potency [9]
-21% and 5.3%: max response [6, 26]
-19.5% and 5.06%: max response [6, 27]

CC(C)[C@@H]1[C@H]2CC[C@H](C2)[C@H]1N
active: Potency [9] 1 µM
inactive: activity change, negative = inhibition [18] 17.6% | activity change, negative = inhibition [19] 2.88% | activity, negative = inhibition [20] 4.64% | Potency [2] > 46 µM | Potency [3] > 46 µM | Potency [4] | Potency [5] | Potency [21] | Potency [22] | Potency [23] | activity change, negative = inhibition [6] -6.29% | Potency [7] | Potency [8]
-17.5%: max response [6, 27]
-11.1%: max response [6, 26]
inactive and 31.6 µM (active): Potency [1]

CC(N)=NCCCC[C@H](N)C(=O)O
inactive and 39.8 µM (active): Potency [1]
-8.18%: max response [6, 26]
inactive: activity change, negative = inhibition [18] -1.14% | activity change, negative = inhibition [19] -3.86% | activity, negative = inhibition [20] -14% | Potency [2] > 46 µM | Potency [3] > 46 µM | Potency [4] | Potency [5] | outcome [10] | Potency [21] | Potency [24] | Potency [11] | Potency [25] | Potency [12] | Potency [13] | outcome [15] | outcome [16] | activity change, negative = inhibition [6] -4.89% | Potency [17] | Potency [7] | Potency [8] | Potency [9]
-10.8%: max response [6, 27]

N[C@](CC1c2ccccc2Oc2ccccc21)(C(=O)O)[C@@H]1C[C@@H]1C(=O)O
20%: max response [6, 27]
inactive: Potency [2] > 46 µM | Potency [3] > 46 µM | Potency [4] | Potency [5] | activity change, negative = inhibition [6] 5.89% | Potency [17] | Potency [7] | Potency [8] | Potency [9]
active: Potency [1] 31.6 µM
12.4%: max response [6, 26]
